# Measured values published in PubChem BioAssay AID2314 (National Center for Advancing Translational Sciences (NCATS), 2010).
# Hit rate of the full screen: of about 300,000 compounds, about 37,000 (12%) were called active. Cut-off read from the data, not from the text of the source: active = max response mostly above about 13% (no sharp cut-off); inactive = mostly below about 14%. The full list was thinned out, with actives kept by preference.
# Assay: Cycloheximide Counterscreen for Small Molecule Inhibitors of Shiga Toxin; note: read at 38.3 µM for the half of the compounds with a filed dose; 0% is about no effect
# Conditions: cell reporter, cycloheximide protein synthesis inhibition counterscreen; active compounds read high
row,Compound,max response
1,COc1cc(CC(=O)N2CCC(n3nccc3NC(=O)C3CC3)CC2)cc(OC)c1OC,-1.39% (inactive)
2,Cc1sc2ncn(CC(=O)NCCCC(=O)NCc3ccc(F)cc3)c(=O)c2c1C,-1.09% (inactive)
3,CCOC(=O)C1=C(O)/C(=C/c2ccc(OCC(=O)Nc3ccc(C)cc3)cc2)N=C1C,-7% (inactive)
4,Cc1c(C)c(C)c(S(=O)(=O)NCCc2ccccn2)c(C)c1C,-3.58% (inactive)
5,CS(=O)(=O)c1sc2nc(-c3ccccc3)cc(-c3ccccc3)c2c1N,-3.03% (inactive)
6,CC(=O)c1ccc(OC(=O)N2CCOCC2)cc1,11.8% (inactive)
7,Cc1noc(C)c1COc1cccc(C(=O)Nc2cccnc2)c1,-2.49% (inactive)
8,Cc1[nH]n(-c2ccccc2)c(=O)c1/C=N/NC(=O)c1ccoc1C,55% (active)
9,COc1ccccc1N1CCN(C(=O)C(=O)N/N=C/c2ccccc2F)CC1,-0.733% (inactive)
10,N#Cc1cccc(Nc2c3c(nc4ccccc24)CCCC3)c1,-8.08% (inactive)
11,CSc1ccc(CNC(=O)c2ccc(NC(=O)C3=CSCCO3)cc2)cc1,3.98% (inactive)
12,CC(=O)CC(c1ccccc1)C1C(=O)Oc2ccccc2C1=O (configuration not stated),-3.15% (inactive)
13,COc1ccc(C(=O)NC(C)CCc2ccccc2)c(OC)c1 (configuration not stated),25.4% (active)
14,Cc1ccnc(Nc2nc3ccccc3s2)n1,55.1% (active)
15,Cc1nnc(SCC(=O)Nc2cccc(N)c2)n1-c1ccccc1,-3.71% (inactive)
16,Cc1ccc(C(=O)NC(=S)NCCN2CCOCC2)cc1,31.2% (active)
17,COc1cccc(/C=C/C(=O)Nc2ccc3c(c2)OCCO3)c1,51.1% (active)
18,CC(=O)NCC(=O)N(C)C(C(=O)Nc1ccc2c(c1)OCCO2)c1ccccc1 (configuration not stated),-1.79% (inactive)
19,CC(=O)Oc1ccccc1C(=O)Nc1ncc([N+](=O)[O-])s1,29.9% (active)
20,CNC(=O)n1ccc(C(=O)N2CCCCC2)n1,1.48% (inactive)
21,Cc1ccc(CN2CCN(Cc3ccccc3-c3ccco3)CC2CCO)o1 (configuration not stated),-2.94% (inactive)
22,COc1ccc(OC)c(-c2c(=O)n(OCc3ccccc3Br)c3ccccc3[n+]2[O-])c1,-4.9% (inactive)
23,O=C(N/N=C/c1c[nH]c2ccccc12)c1ccccc1O,29.2% (active)
24,CC(=O)Nc1ccccc1NC(=O)c1cc(C)cc(C)c1,-1.4% (inactive)

row,Compound,max response
1,Cc1cccnc1NC(=O)Cn1c(=O)oc2ccccc21,-0.475% (inactive)
2,Cc1ccccc1Nc1nc(N)nc(CN2CCN(c3ccccn3)CC2)n1,0.552% (inactive)
3,COCCn1c(=S)[nH]c2cc(C(=O)NCCc3ccc(OC)c(OC)c3)ccc2c1=O,-1.71% (inactive)
4,CC(=O)Nc1ccc(-c2nc3ccccc3o2)cc1,35.3% (active)
5,COc1ccc(OC)c(C(=O)c2ccc(C(=O)N3CCN(Cc4csc(C)n4)CC3)cc2)c1,-2.77% (inactive)
6,COc1ccc(C(=O)NC(=S)N2CCNC(=O)C2CC(=O)OC(C)C)cc1 (configuration not stated),0.131% (inactive)
7,COc1nc(NC2CCCCC2)nc(N2CCCCCC2)n1,8.36% (inactive)
8,CSCC(=O)N1CCCC(C(=O)c2cc(F)ccc2F)C1 (configuration not stated),5.48% (inactive)
9,COc1ccc(/C(O)=C2/C(=O)C(=O)N(CCCN(C)C)C2c2ccccc2)cc1OC (configuration not stated),5.45% (inactive)
10,CN(CC(=O)Nc1ccccc1F)CC(=O)Nc1ccccc1Br,27.5% (inactive)
11,COc1ccccc1C(=O)N/C(=C/c1ccc2c(c1)OCO2)C(=O)Nc1cccc(C(=O)O)c1,-2.49% (inactive)
12,COC(=O)Cn1cnc2scc(-c3ccc(C)c(C)c3)c2c1=O,-2.51% (inactive)
13,COC(=O)[C@H](Cc1ccccc1)NC(=O)N1CC(C)OC(C)C1 (some centres not stated),0.915% (inactive)
14,CN(C(=O)CN1C(=O)CCSc2ccc(S(=O)(=O)N3CCCC3)cc21)c1ccccc1,1.23% (inactive)
15,O=S(=O)([N-]c1nc2ccccc2nc1-[n+]1ccc(Cc2ccccc2)cc1)c1ccc(Br)s1,10.5% (active)
16,COc1ccc(CN2CCCC(C(=O)c3ccc(Cl)cc3)C2)cc1Cn1cncn1 (configuration not stated),-7% (inactive)
17,COc1ccc(/C=C(\C#N)C(=O)ONC2=NCCCCC2)cc1,9.41% (inactive)
18,O=C(Nc1ccccc1Cl)/C(Cl)=C(\Cl)S(=O)c1ccccc1 (configuration not stated),14.2% (inactive)
19,Cc1ccc(N/N=C2\COC(C)(C)CC2=O)cc1,73.1% (active)
20,COC(=O)c1c(C)c(C)nc(N)c1C#N,5.15% (inactive)
21,CN(C)C(=O)c1ccc2c(c1)C1C3CCC(C3)C1C(c1ccccc1)N2 (configuration not stated),-4.56% (inactive)
22,CCOC(=O)C1(CCOC)CCN(Cc2ccc(C(=O)OC)cc2)CC1,19.1% (active)
23,COc1ccc(NC(=O)CCS(=O)(=O)c2cc3c(cc2Cl)NC(=O)CO3)cc1OC,-10.6% (inactive)
